# How the values were obtained:
# Experiment in all cases: thermal shift delta Tm vs DMSO control; higher = stronger stabilization (binding)
# Settings in all cases: 12.5 µM; protein concentration 2 µM
# [1] = tested on: LOC_OS02G45750-cb003
# In short: (§1)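 Thermal shift values come from differential scanning fluorimetry on purified rice kinase domains made in E. coli, with melting temperatures obtained from Boltzmann fits. Samples of 19.5 μl held 2 μM kinase, 100 mM potassium phosphate pH 7.5, 150 mM NaCl, 10% glycerol, 5 × SYPRO Orange and compound in DMSO, and were heated from 25°C to 95°C at 0.05°C/s. Each shift is a triplicate mean relative to the DMSO-only protein sample.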
# [2] = tested on: LOC_OS02G54510-cb004
# In short: as §1
# [3] = tested on: LOC_OS03G04050-cb001
# In short: as §1
# [4] = tested on: LOC_OS03G12390-cb001
# In short: as §1
# [5] = tested on: LOC_OS03G27990-cb004
# In short: as §1
# [6] = tested on: LOC_OS03G50450-cb001
# In short: as §1
# [7] = tested on: LOC_OS03G50810-cb003
# In short: as §1
# [8] = tested on: LOC_OS04G35114-cb001
# In short: as §1
# [9] = tested on: T1, LOC_OS04G38480-cb003
# T1 sequence (whole entry): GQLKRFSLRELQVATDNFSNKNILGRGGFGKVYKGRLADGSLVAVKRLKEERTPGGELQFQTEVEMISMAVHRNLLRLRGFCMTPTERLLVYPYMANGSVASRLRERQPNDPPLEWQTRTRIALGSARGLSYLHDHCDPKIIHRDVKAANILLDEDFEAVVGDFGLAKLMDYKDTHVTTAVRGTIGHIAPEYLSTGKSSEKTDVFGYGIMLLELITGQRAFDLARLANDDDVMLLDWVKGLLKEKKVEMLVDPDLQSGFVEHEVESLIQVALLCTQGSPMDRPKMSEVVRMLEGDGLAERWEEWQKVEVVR
# In short: as §1
# [10] = tested on: T2, LOC_OS04G41100-cb001
# T2 sequence (whole entry): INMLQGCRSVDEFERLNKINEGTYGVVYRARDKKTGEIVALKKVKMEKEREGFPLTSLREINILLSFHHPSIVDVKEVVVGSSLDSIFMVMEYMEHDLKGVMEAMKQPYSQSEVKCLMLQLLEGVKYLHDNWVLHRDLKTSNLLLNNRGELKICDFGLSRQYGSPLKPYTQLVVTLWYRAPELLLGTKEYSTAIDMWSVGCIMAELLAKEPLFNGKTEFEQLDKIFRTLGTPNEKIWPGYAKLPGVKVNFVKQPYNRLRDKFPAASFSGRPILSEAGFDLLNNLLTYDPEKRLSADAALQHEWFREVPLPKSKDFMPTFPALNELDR
# In short: as §1
# [11] = tested on: LOC_OS04G57630-cb004
# In short: as §1
# [12] = tested on: LOC_OS05G07850-cb002
# In short: as §1
# [13] = tested on: LOC_OS05G16824-cb004
# In short: as §1
# [14] = tested on: LOC_OS05G28520-cb001
# In short: as §1
# [15] = tested on: LOC_OS05G30820-cb001
# In short: as §1
# [16] = tested on: LOC_OS05G43570-cb004
# In short: as §1
# [17] = tested on: LOC_OS06G16330-cb003
# In short: as §1
# [18] = tested on: T3, LOC_OS06G22820-cb001
# T3 sequence (whole entry): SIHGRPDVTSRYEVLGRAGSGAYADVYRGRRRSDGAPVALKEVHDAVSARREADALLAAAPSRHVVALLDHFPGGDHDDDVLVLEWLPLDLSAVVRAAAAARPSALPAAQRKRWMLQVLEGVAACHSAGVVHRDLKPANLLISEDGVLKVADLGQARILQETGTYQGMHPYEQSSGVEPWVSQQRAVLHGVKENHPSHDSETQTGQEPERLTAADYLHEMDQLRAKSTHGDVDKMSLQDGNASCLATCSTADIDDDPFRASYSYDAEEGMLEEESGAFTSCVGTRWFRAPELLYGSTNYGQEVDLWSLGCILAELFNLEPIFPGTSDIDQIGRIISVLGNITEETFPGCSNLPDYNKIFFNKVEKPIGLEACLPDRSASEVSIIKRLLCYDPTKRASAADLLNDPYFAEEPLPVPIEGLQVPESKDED
# In short: as §1
# [19] = tested on: LOC_OS07G06570-cb004
# In short: as §1
# [20] = tested on: LOC_OS07G07230-cb001
# In short: as §1
# 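Also: purified Escherichia coli-expressed rice kinase domain construct.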
# Sequence of LOC_OS06G16330-cb003 (as listed by the source): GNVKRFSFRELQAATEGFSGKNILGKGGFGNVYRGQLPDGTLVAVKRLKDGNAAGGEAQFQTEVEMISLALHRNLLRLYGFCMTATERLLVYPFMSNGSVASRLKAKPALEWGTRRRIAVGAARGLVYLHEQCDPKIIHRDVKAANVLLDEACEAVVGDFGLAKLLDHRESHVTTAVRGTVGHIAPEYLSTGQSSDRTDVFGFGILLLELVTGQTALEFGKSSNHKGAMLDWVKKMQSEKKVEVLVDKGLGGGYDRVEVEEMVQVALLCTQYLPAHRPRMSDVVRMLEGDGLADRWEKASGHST
SMILES,thermal shift delta Tm [1] [°C],thermal shift delta Tm [2] [°C],thermal shift delta Tm [3] [°C],thermal shift delta Tm [4] [°C],thermal shift delta Tm [5] [°C],thermal shift delta Tm [6] [°C],thermal shift delta Tm [7] [°C],thermal shift delta Tm [8] [°C],thermal shift delta Tm [9] [°C],thermal shift delta Tm [10] [°C],thermal shift delta Tm [11] [°C],thermal shift delta Tm [12] [°C],thermal shift delta Tm [13] [°C],thermal shift delta Tm [14] [°C],thermal shift delta Tm [15] [°C],thermal shift delta Tm [16] [°C],thermal shift delta Tm [17] [°C],thermal shift delta Tm [18] [°C],thermal shift delta Tm [19] [°C],thermal shift delta Tm [20] [°C]
COc1ccc(COc2ccc(Cc3cnc(N)nc3N)cc2OC)cc1,0.53,0.05,0.43,-0.14,0.29,0.04,0.55,0.34,1.41,0.24,0.05,0.49,-1.41,0.33,0.26,0.4,1.65,0.41,0.82,-0.38
CS(=O)(=O)N1CCc2c(-c3cnc(N)nc3)nc(N3CCOCC3)nc21,1.16,0.52,0.13,0.72,0.23,0.77,0.53,0.89,1.31,0.14,0.4,2.27,0.4,0.43,0.79,0.7,0.69,0.66,0.72,-0.05
CC#CC(=O)N1CCC[C@H]1c1nc(-c2ccc(C(=O)Nc3ccccn3)cc2)c2c(N)nccn12 [Acalabrutinib (ACP-196)],1.09,0.55,0.39,-0.37,0.24,0.4,0.38,0.89,1.22,0.5,0.54,1.21,-2.72,0.31,0.59,0.02,0.81,0.52,1.01,0.32
COc1cc2ncnc(Nc3ccc(F)c(Cl)c3)c2cc1OCCCN1CCOCC1 [Gefitinib (ZD1839)],1.36,0.04,0.31,1.33,0.64,0.05,1.04,4.83,1.76,0.77,-0.05,9.4,-0.18,0.21,0.41,0.31,2.35,0.63,0.99,0.24
Cc1ccc(C(=O)Nc2cccc(C(F)(F)F)c2)cc1Nc1nc(-c2cccnc2)nc2c1cnn2C,0.71,1.84,0.36,1.07,0.25,0.79,0.32,0.29,0.47,0.58,0.31,0.03,-1.61,0.44,0.9,1.18,1.09,0.98,1.07,0.06
Cc1ccc(Nc2cc(N[C@@H]3CCCC[C@@H]3N)nnc2C(N)=O)nc1C,2.16,0.73,0.52,2.19,1.5,1.66,1.11,1.06,1.11,0.51,-0.04,6.83,5.76,0.7,1.49,0.67,4.95,1.48,1.39,0.12
CCOc1cc2ncc(C#N)c(Nc3ccc(OCc4ccccn4)c(Cl)c3)c2cc1NC(=O)/C=C/CN(C)C [Neratinib (HKI-272)],4.68,0.16,0.41,0.55,1.01,0.39,1.2,5.53,1.27,0.15,1.3,2.1,-0.55,0.73,0.56,0.35,0.45,0.9,1.96,0.81
CCn1c(N)c(C(=O)NC)c(=O)c2ccc(C#CC(C)(O)COC)nc21 (stereo not given),1.5,-0.18,0.43,1.63,0.43,0.79,0.85,1.56,0.68,0.29,0.45,5.21,3.79,0.37,0.73,0.13,0.51,0.3,1.2,-0.09
CCNc1nc(Nc2cc(F)c(C(=O)N3CCOCC3)cc2OC)ncc1C(F)(F)F,1.06,0.23,0.41,0.25,0.28,0.95,0.82,1.17,1.15,0.43,0,3.03,1.21,0.71,0.46,0.26,0.76,0.28,0.96,-0.16
Nc1ncnc2n[nH]c(Nc3ccc(F)cc3)c12,4.8,0.26,0.25,2.15,3.38,0.1,0.92,5.47,0.62,0.32,-0.19,8.51,1.59,0.61,0.77,0.52,2.45,0.73,1.75,0.82
CS(=O)(=O)CCNCc1ccc(-c2ccc3ncnc(Nc4ccc(OCc5cccc(F)c5)c(Cl)c4)c3c2)o1 [Lapatinib],0.06,-0.31,0.53,1.17,0.47,1.2,1.16,2.03,3.11,0.92,0.95,5.03,-0.92,0.22,0.61,1.4,0.59,1.74,2.3,-0.12
CC(C)(O)CNc1ncc(-c2ccnc(Nc3ccnc(Cl)c3)n2)c(CC2CC2)n1,2.85,0.6,0.19,-0.18,0.11,0.3,0.65,3.2,1.45,0.65,0.07,7.44,0.09,0.75,0.41,0.5,4.77,0.62,0.78,0.71
